# Reference: PubChem BioAssay AID504710 (Sanford-Burnham Center for Chemical Genomics, 2011)
# Activity calls are given as the source filed them.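 Rule for the calls: active = inhibition reaching about 16% in any single replicate (limit read from the data); inactive = the rest.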
# Target: Hexokinase HKDC1 (Homo sapiens) (UniProt Q2TB90)
# Test: compounds lowering human HKDC1 activity – biochemical, single concentration, confirmation (AID 504710)
# Details: recombinant HKDC1, G6PDH/diaphorase/resazurin fluorescence; at 20 µM; stronger effect = higher value
# Hexokinase HKDC1 (Homo sapiens), sequence (Q2TB90 whole entry, looked up): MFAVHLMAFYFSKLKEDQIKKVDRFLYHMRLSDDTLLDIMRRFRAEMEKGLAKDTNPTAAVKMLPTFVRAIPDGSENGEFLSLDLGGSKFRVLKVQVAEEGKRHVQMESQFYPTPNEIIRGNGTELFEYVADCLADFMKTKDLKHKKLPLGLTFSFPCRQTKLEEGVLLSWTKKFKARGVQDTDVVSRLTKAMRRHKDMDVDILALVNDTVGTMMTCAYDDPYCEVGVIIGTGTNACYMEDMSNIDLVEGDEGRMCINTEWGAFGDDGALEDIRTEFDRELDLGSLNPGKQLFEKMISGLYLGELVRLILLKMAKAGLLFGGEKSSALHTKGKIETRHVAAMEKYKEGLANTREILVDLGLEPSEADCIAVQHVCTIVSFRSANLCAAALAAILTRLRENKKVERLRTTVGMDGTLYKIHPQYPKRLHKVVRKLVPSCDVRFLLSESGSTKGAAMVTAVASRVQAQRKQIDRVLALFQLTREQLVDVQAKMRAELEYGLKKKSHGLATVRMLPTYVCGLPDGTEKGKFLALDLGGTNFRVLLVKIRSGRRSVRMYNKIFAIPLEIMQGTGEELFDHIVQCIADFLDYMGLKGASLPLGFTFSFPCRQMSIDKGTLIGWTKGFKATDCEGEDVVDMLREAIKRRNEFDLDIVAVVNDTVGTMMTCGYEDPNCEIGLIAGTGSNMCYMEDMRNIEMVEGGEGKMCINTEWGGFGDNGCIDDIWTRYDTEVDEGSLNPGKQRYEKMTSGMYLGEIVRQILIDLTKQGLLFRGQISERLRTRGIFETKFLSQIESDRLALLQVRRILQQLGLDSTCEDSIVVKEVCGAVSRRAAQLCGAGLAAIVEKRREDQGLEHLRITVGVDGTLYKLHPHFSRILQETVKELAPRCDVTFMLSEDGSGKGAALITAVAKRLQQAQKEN
row,SMILES,inhibition
1,Cc1cccc(C)c1Nc1nnc(SCc2cn3cccc(C)c3n2)s1,54.1% (active)
2,COC(=O)c1ccc(CCc2cc(O)c(Br)cc2O)cc1,54.2% (active)
3,Cc1nc2c(c(=O)c3ccccc3n2C)c(=O)n1-c1ccccc1,56% (active)
4,COC1=CC(=O)C=C(OC)C1=O,75.2% (active)
5,O=C(NCCc1ccccc1)C(c1cccs1)N(C(=O)CCl)c1ccc(Cl)cc1 (configuration not stated),23% (active)
6,O=S(=O)(c1ccc(NC(=S)NN=C(Cc2ccccc2)Cc2ccccc2)cc1)N1CCOCC1,-43.9% (inactive)
7,Cc1ccc(SC2=C(N(C)C)C(=O)c3ccccc3C2=O)cc1,59.9% (active)
8,Cc1ccc(S(=O)(=O)/N=C2/C=C(Sc3ncn[nH]3)C(=O)c3ccccc32)cc1,63.3% (active)
9,O=C1C(=O)c2c(C(=O)c3ccccc3)coc2-c2ccccc21,53.2% (active)
10,CC1(C)C(=O)Nc2ccccc2N1C(=O)COC(=O)c1cc(Cl)cc(Cl)c1,-50.1% (inactive)
11,O=C(O)c1cc(N2N=C(C(F)(F)F)/C(=C/C=C/c3ccco3)C2=O)ccc1Cl,57.5% (active)
12,CC(=NNC(=S)N1CCCCC1)c1cccc(C)n1,-39.6% (inactive)
13,COc1ccc2[nH]c3c4c(ccc3c2c1)C(=O)C=CC4=O,32.9% (active)
14,C[N+](C)(CCCCCC[N+](C)(C)CCCN1C(=O)c2cccc3cccc(c23)C1=O)CCCN1C(=O)c2cccc3cccc(c23)C1=O,-82% (inactive)
15,Cc1cc(C)n2cc(CSc3nnc(-c4ccccc4)c(-c4ccccc4)n3)nc2n1,38.5% (active)
16,COc1ccc(/C=C/C(=O)NC(=S)NNC(=O)c2cnccn2)cc1,-58.3% (inactive)
17,NS(=O)(=O)c1ccc(N=Nc2c(=O)[nH]n3c(=O)c4c([nH]c23)CCCC4)cc1,72.5% (active)
18,CC(=NNc1nc2ccccc2o1)c1cc2ccccc2cn1,-77.2% (inactive)
19,CC(=O)NC1C(=O)N(CCN2CCOCC2)c2ccc(F)cc21 (configuration not stated),61.1% (active)

row,SMILES,inhibition
1,COc1cc(SC#N)ccc1N=Cc1c(C)[nH]n(-c2ccc(Cl)cc2)c1=O,-38.2% (inactive)
2,Clc1cccc(N=C2NN=C(c3ccc4c(c3)OCCO4)CS2)c1,-99.6% (inactive)
3,COc1cc(/C=C2\SC(c3ccc(C)cc3)=NC2=O)ccc1O,32.2% (active)
4,Cn1cnnc1SC1c2cccc3cccc(c23)C1NS(=O)(=O)c1ccccc1 (configuration not stated),-64% (inactive)
5,COc1cc(OC)cc(C(=O)NC(=S)NNC(=O)c2cnccn2)c1,-40% (inactive)
6,O=Cc1[nH]c2ccccc2c1N(C(=O)CCl)c1ccccc1,34% (active)
7,CC12CCC(C(=O)N/N=C/c3ccc(O)cc3O)(OC1=O)C2(C)C (configuration not stated),-34.9% (inactive)
8,COc1ccccc1C1=NNC(=Nc2cccc(S(=O)(=O)N(C)C)c2)SC1,-177% (inactive)
9,COC(=O)c1ccc(NC(=O)CSc2n[nH]c(-c3ccncc3)n2)cc1,43% (active)
10,COC(=O)c1ccccc1NC1=C/C(=N\S(=O)(=O)c2cccs2)c2ccccc2C1=O,62.6% (active)
11,CCOC(=O)C1=C(c2ccc(OC)cc2)C(=O)c2ccccc2C1=O,75% (active)
12,CCCCNC(=O)c1sc(=S)n2c1[nH]c(=O)c1ccccc12,56.5% (active)
13,Cc1cc(C)nc(/N=c2/ssnc2Cl)c1,-84.2% (inactive)
14,N#Cc1c(SCC(=O)Nc2nc3ccc(Br)cc3s2)sc2c(O)cc(=O)[nH]c12,44.9% (active)
15,O=C1C=C(NCc2ccccc2)c2ccccc2C1=O,56% (active)
16,O=C(c1ccccc1)c1n[nH]c(-c2ccccc2)cc1=O,16.3% (active)
17,Fc1ccccc1N=C1NN=C(c2ccccc2)CS1,-53.4% (inactive)
18,CC(NC(=O)c1sc2cc([N+](=O)[O-])ccc2c1Cl)C(C)(C)C (configuration not stated),-39.3% (inactive)
